Source: PubChem BioAssay
PfHsp40 rescue: rescue of yeast from PfHsp40 toxicity, primary screen, S. cerevisiae, ATP luminescence | growth rescue, % at 12.5 µM | S. cerevisiae expressing PfHsp40, growth rescue | actives 0.68% (n = 340,000) | AID 504582, 2011; in the data active = growth rescue above about 28%, passing the limit was not always enough;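 note: yeast W303a lacking pdr1 and pdr3 grown in galactose medium; growth measured after three days at 30 °C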
BioA inh: M. tuberculosis BioA enzyme inhibitors, primary screen, biochemical, plate reader, single point, HTS | 7,8-diaminopelargonic acid synthase BioA (Mycobacterium tuberculosis) | purified M. tuberculosis BioA enzyme | inhibition, % at 9.99 µM | actives 0.096% (n = 360,000) | AID 602481, 2012; in the data active = inhibition above about 40%
Yp Topo-I inh: Yersinia pestis topoisomerase I inhibitors, primary screen, biochemical, cleavage product accumulation, plate reader, single point; DNA topoisomerase I (Yersinia pestis CO92); Y. pestis Topo-I cleavage product accumulation; activity, % at 10 µM; actives 0.064% (n = 360,000); AID 504884, 2011; in the data active = activity above about 50%, passing the limit was not always enough
SARS 3CLpro inh: SARS-CoV 3CLpro protease inhibitors, primary screen, biochemical, quenched FRET. Replicase polyprotein 1ab (Severe acute respiratory syndrome coronavirus), P0C6X7. recombinant SARS-CoV 3CLpro, quenched FRET peptide cleavage. inhibition, % at 6 µM. actives 0.14% (n = 290,000). AID 1706, 2009; in the data active = inhibition above about 12%
MazF activator: activators of E. coli MazEF toxin-antitoxin RNase, primary screen, biochemical, fluorescence, uHTS; Endoribonuclease toxin MazF (Escherichia coli (strain K12)), P0AE70; FAM/BHQ RNA-DNA oligo cleavage fluorescence, 5 h; activation, % at 20 µM; actives 0.32% (n = 350,000); in the data active = activation above about 50%
Target sequence (P0AE70 whole entry, looked up): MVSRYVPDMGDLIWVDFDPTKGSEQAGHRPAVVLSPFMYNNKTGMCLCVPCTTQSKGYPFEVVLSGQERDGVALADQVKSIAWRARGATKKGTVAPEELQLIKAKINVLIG
BJeLR viability: MLPCN primary cell-based screen for lethality selective to Ras in HRASV12 cells | inhibition, % (no concentration beside the values) | actives 0.17% (n = 300,000) | AID 1554, 2009 | BJeLR (HRASV12) viability, CellTiter-Glo ATP luminescence, 48 h; in the data active = inhibition above about 50%
Numbers without * were called inactive; i = inactive; ? = inconclusive; nt = no result shown. Only some compounds are listed: those with a hit (about 1.1% of all), similar ones and a draw of the others.

SMILES	PfHsp40 rescue	BioA inh	Yp Topo-I inh	SARS 3CLpro inh	MazF activator	BJeLR viability
N#C/C(=C\Nc1ccccc1O)c1nc2ccccc2o1	452*	-2	2	3	18	-5
c1ccc(-c2ccc(-c3nc(-c4ccccn4)no3)cc2)cc1	-1	2	13	7	-1	81*
O=C(N/N=C(\c1ccccc1)c1cccnc1)c1ccc(O)cc1	-1	0	6	-3	2	5
CCc1ccc(S(=O)(=O)Nc2cc(SCC(=O)O)c(O)c3ccccc23)cc1	1	nt	-5	5	-22	-1
Cc1noc(C)c1NC(=O)Nc1ccc2c(c1)C(=O)N([C@@H](C)CO)C[C@@H](C)[C@@H](CN(C)Cc1ccc(C(=O)O)cc1)O2	nt	-1	nt	nt	nt	nt
Cc1ccc(NC(=O)C2C(c3ccccc3)C=CC(c3ccccc3)C2C(=O)O)cc1 (stereo not drawn)	172*	0	-9	1	3	6
CC(c1ccon1)N(C)Cc1cn(C)nc1-c1cccc(Cl)c1 (stereo not drawn)	79*	nt	-2	-1	-5	1
Cc1[nH]n(-c2ccc(Cl)cc2)c(=O)c1C(=O)c1ccccc1	87*	0	2	5	-3	5
Cc1sc2ncnc(N/N=C/c3cccc(O)c3)c2c1C	-1	nt	-5	-6	5	4
COc1cccc(/C=C(/C(=O)OCC(=O)NC2CCCC(C)C2C)c2ccccc2)c1 (stereo not drawn)	2	nt	60*	-5	0	-16
Cc1cccc(C)c1N1C(=O)C2ON(c3ccccc3)C(c3ccncc3)C2C1=O (stereo not drawn)	254*	-4	-9	-5	-4	-6
C/C(=N\Nc1nccnc1Cl)c1ccc(F)cc1	0	nt	-4	0	-6	10
CC=Cc1ccc2n(c1=O)C[C@@H]1[C@@H](CO)[C@H](C(=O)NCc3ccccc3)N(CCC(F)(F)F)[C@H]21 (mixture of isomers)	nt	1	nt	nt	nt	nt
O=S(=O)(Nc1cccc2c1CCCC2)c1ccc(Cl)cc1	42*	1	9	5	4	-3
CCn1c(CNc2ccc(Cl)cc2)nnc1SCc1ccccc1	120*	1	12	3	3	1
Cc1ccc(S(=O)(=O)N(C)C[C@@H]2OCCCC[C@H](C)Oc3ccc(NC(=O)Nc4ccc(F)cc4)cc3C(=O)N([C@@H](C)CO)C[C@H]2C)cc1	nt	0	nt	nt	nt	nt
O=S(=O)(c1ccc(Cl)cc1)c1snnc1-c1ccccc1	3	0	3	2	-7	96*
Cc1noc(C)c1NC(=O)Nc1cccc2c1O[C@@H](CN(C)Cc1ccc(-c3ccccc3)cc1)[C@@H](C)CN([C@@H](C)CO)C2=O	nt	8	nt	nt	nt	nt
CCCC#Cc1ccc2c(c1)O[C@H](CN(C)Cc1ccccc1)[C@@H](C)CN([C@H](C)CO)S2(=O)=O	nt	-3	nt	nt	nt	nt
CCOc1cccc2sc(N(CCCN(C)C)C(=O)c3ccc(S(=O)(=O)N4CCc5ccccc5C4)cc3)nc12	12	0	-6	2	50*	-2
C[C@H](CO)N1C[C@H](C)[C@@H](CN(C)Cc2ccc(C(=O)Nc3ccccc3N)cc2)Oc2c(NC(=O)c3nc4ccccc4s3)cccc2C1=O	nt	-1	nt	nt	nt	nt
Cn1c(SCC(=O)NNC(=O)c2ccccc2O)nnc1-c1ccccc1	106*	nt	5	2	2	11
CCOC(=O)CSc1nnc(CNC(=O)c2cccc(C)c2)n1-c1ccccc1OC	-2	-1	8	-1	-10	-2
NCC[C@@H]1CC[C@@H](NC(=O)C2CCCC2)[C@@H](CO)O1	nt	2	nt	nt	nt	nt
CCCCn1cnc2c(c(-c3ccccc3)c(-c3ccccc3)n2Cc2ccco2)c1=N	nt	7	6	6	20	62*
SMILES	PfHsp40 rescue	BioA inh	Yp Topo-I inh	SARS 3CLpro inh	MazF activator	BJeLR viability
COc1ccc(NC(=O)Nc2ccc3c(c2)C(=O)N([C@@H](C)CO)C[C@H](C)[C@@H](CN(C)C(=O)Nc2ccc(C(F)(F)F)cc2)OCCCC[C@H](C)O3)cc1	nt	-2	nt	nt	nt	nt
S=c1[nH]nc(Cc2cccs2)n1-c1ccccc1	-1	0	-2	8	5	3
COc1ccc(N(Cc2cc3cc(OC)ccc3[nH]c2=O)S(=O)(=O)c2ccc(NC(C)=O)cc2)cc1	0	-1	13	0	3	15
COCCCNC(=O)c1ccc2c3c(onc13)-c1ccccc1C2=O	2	-1	-12	8	i	51*
Cc1ccc(S(=O)(=O)Cc2ccc(C(=O)N3CCN(c4cccc(C)c4C)CC3)o2)cc1	41*	-1	40	0	7	40
C[C@H]1CN([C@@H](C)CO)C(=O)c2cccc(NS(=O)(=O)c3cccs3)c2O[C@@H]1CN(C)CC1CCCCC1	nt	-1	nt	nt	nt	nt
CCOc1cc(/C=C2\CN(C)C/C(=C\c3ccc(O)c(OCC)c3)C2=O)ccc1O	-2	5	-2	-2	-17	61*
C[C@@H]1CCCCO[C@@H](CN(C)S(=O)(=O)c2ccc(Cl)cc2)[C@H](C)CN([C@H](C)CO)C(=O)c2cc(NS(=O)(=O)c3cccs3)ccc2O1	nt	-1	nt	nt	nt	nt
C[C@@H]1CN([C@H](C)CO)C(=O)Cc2cc(NC(=O)Nc3ccc(F)cc3)ccc2O[C@H]1CN(C)C(=O)NC1CCCCC1	nt	1	nt	nt	nt	nt
COc1ccc(-c2oc3ccccc3c2C#CC(C)(C)O)cc1	38*	-1	4	nt	-6	nt
Cc1ccc(S(=O)(=O)N(C)C[C@H]2OCCCC[C@@H](C)Oc3ccc(NC(=O)NC(C)C)cc3C(=O)N([C@@H](C)CO)C[C@@H]2C)cc1	nt	-1	nt	nt	nt	nt
CCOc1ccccc1C(=O)Nc1cc(Cl)ccc1O	?	9	-14	7	68*	2
O=C(NC1CCCC1)c1ccc(Cn2c(=O)[nH]c3ccsc3c2=O)cc1	51*	nt	11	5	3	22
COC(=O)C[C@]1(C(=O)OC)CN(C#N)N(c2ccc(Cl)cc2)C12c1ccccc1-c1ccccc12	-2	0	31	7	6	67*
COc1ccc(C(c2c(O)ccc3ccccc23)N2CCOCC2)c(OC)c1 (stereo not drawn)	410*	-1	1	7	-28	-2
CCOC(=O)C1=C(C)OC(=Cc2ccccc2)C1=O	nt	nt	-6	nt	4	nt
C/C(=N\Nc1ncc(Cl)cc1Cl)c1ccccn1	14	nt	2	0	-29	67*
CC(=O)NC(=S)NNC(=O)CCc1ccccc1	-1	nt	16	6	-10	0
